The list is not random: actives were taken first. Their share in the collection is about 17%.
DT40 TDP1 CPT: qHTS for Inhibitors of human tyrosyl-DNA phosphodiesterase 1 (TDP1): qHTS in cells in presence of CPT; chicken DT40 Tdp1-/-;hTDP1 cells + 20 nM CPT, ATP luminescence, 48 h; Potency, µM (titrated, usually from 46.2 µM), usual class: inhibitors; 420,000 tested, 12% active; also: nearly all actives have a fitted effect of over 55% in size
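Cell growth measured by CellTiter-Glo luminescence after a minimum 48 h, 37 C compound exposure with 20 nM CPT in Tdp1-knockout DT40 cells stably expressing hTDP1, seeded 400/well; qHTS titration format.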
TDP1 inh: qHTS Assay for Inhibitors of Tyrosyl-DNA Phosphodiesterase (TDP1); recombinant TDP1, AlphaScreen DNA substrate cleavage; 350,000 tested, 0.28% active; Potency, µM (top dose mostly 130 µM), actives largely listed as inhibitors; also: nearly all actives have a fitted effect of over 40% in size
Target sequence (Q9NUW8 whole entry, looked up): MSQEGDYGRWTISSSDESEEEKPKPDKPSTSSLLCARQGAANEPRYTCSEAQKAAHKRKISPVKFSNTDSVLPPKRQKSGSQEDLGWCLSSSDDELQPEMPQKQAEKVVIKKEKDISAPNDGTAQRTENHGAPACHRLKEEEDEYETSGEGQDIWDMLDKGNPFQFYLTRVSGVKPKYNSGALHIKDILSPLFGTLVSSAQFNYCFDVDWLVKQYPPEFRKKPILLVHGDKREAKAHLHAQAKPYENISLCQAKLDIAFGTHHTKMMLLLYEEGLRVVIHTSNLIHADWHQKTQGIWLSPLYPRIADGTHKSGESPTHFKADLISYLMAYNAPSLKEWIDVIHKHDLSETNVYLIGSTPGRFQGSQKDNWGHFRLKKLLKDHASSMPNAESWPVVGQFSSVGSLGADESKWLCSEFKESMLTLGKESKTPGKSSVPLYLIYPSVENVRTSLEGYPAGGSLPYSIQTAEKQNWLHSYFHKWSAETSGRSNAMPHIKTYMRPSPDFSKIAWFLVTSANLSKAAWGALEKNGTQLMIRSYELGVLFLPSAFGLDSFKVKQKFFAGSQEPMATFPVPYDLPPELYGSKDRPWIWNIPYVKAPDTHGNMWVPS
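E. coli-derived human Tdp1, 1 nM final. Cpd preinc 15 min RT; substrate 15 nM final, 5 min RT; AS bead mix 10 ug/ml final, 10 min RT. Signal loss = tyrosine-FITC cleavage. No-enzyme wells = max signal.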
DT40 TDP1 no CPT: qHTS for Inhibitors of human tyrosyl-DNA phosphodiesterase 1 (TDP1): qHTS in cells in absence of CPT; DT40 Tdp1-/- hTDP1 cells, no CPT, ATP luminescence, 48 h; Potency, µM (titrated, usually from 46.2 µM), most hits filed as inhibitors; 420,000 tested, 15% active; AID 686978, 2013; also: nearly all actives have a fitted effect of over 55% in size
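Growth kinetics read by CellTiter-Glo luminescence after ≥48 hr at 37 °C. Cells: DT40 Tdp1-/- stably carrying human TDP1, 400 per well, compound exposure in the absence of CPT (DMSO vehicle).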
ClpP mod: qHTS Assay for Activators of ClpP | ATP-dependent Clp protease proteolytic subunit (Bacillus subtilis (strain 168)), P80244 | purified B. subtilis ClpP, FRET peptide cleavage, 20 min | Potency, µM (doses to about 57.5 µM) | 340,000 tested, 1.9% active; active = well fitted falling curve with a large enough effect; inconclusive = small, poorly fitted or top-dose-only effect; inactive = no such curve, though single readings can be large or run the other way; also: the source files actives as falling curves though it sought activators and does not explain the sign; nearly all actives have a fitted effect of over 65% in size
Target sequence (P80244 whole entry, looked up): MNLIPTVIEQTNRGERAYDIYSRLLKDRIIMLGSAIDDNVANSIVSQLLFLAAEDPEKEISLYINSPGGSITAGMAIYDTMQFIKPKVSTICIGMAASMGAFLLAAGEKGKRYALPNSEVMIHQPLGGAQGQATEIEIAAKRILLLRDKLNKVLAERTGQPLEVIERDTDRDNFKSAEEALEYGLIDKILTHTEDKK
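Purified B. subtilis ClpP, 10 microg/mL final in Tris/HCl pH8 with KCl, BSA, glycerol and Tween-20, cleaved an Abz/nitrotyrosine-quenched decapeptide. Fluorescence (ex 320, em 430) was read at 0 and 20 min at room temperature. Delta was normalized to 5.8 microM ADEP and DMSO/no-enzyme controls.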
Large screens that a line does not name were inactive. Unless noted, calls follow the shape of the dose curve; as a rule, active = well fitted curve in the direction sought with a large enough effect; inconclusive = small, poorly fitted or top-dose-only effect, or another doubt; inactive = no such curve, though single readings can be large; an effect the other way counts as inactive or inconclusive.

COc1ccc(CCNC(=O)COc2ccc(N(C)S(=O)(=O)c3ccc(Cl)cc3)cc2)cc1	DT40 TDP1 CPT 23µM, DT40 TDP1 no CPT inconclusive (no result: ClpP mod)
O=[N+]([O-])c1ccccc1Oc1ccc(S(=O)(=O)N2CCOCC2)cc1	DT40 TDP1 CPT inconclusive, DT40 TDP1 no CPT 21µM
CC(C)c1nc(SCC(=O)N2CCc3ccccc32)n[nH]1	none
CN(C)S(=O)(=O)c1cccc(N=c2scc(-c3ccc4c(c3)NC(=O)CO4)n2CC2CCCO2)c1 (stereo not drawn)	DT40 TDP1 CPT 6.5µM, DT40 TDP1 no CPT 7.3µM
Cc1cccc(C)c1Nc1ncccc1C(=O)O	none (no result: TDP1 inh, ClpP mod)
Cc1ccc(Cc2nnc(SCC(=O)Nc3ccccc3)[nH]c2=O)cc1	DT40 TDP1 CPT inconclusive
COc1ccc(NC(=O)COc2cccc3c2OC(C)(C)C3)cc1OC	DT40 TDP1 CPT 21µM, DT40 TDP1 no CPT 13µM
COc1ccc(S(=O)(=O)NCC(c2ccco2)S(=O)(=O)c2ccc(C)cc2)cc1C (stereo not drawn)	DT40 TDP1 CPT inconclusive, DT40 TDP1 no CPT inconclusive
CCCCC(=O)N1C(C)CCC1C (stereo not drawn)	none (no result: TDP1 inh)
CC(C)Cc1csc(NC(=O)c2ccc(Br)cc2)c1C(=O)O	none
CC1CC(C)CN(C(=O)COC(=O)CCCN2C(=O)c3cccc4cccc(c34)C2=O)C1 (stereo not drawn)	ClpP mod inconclusive
O=C1Nc2ccc(Br)cc2C1=C1CCCCC1	DT40 TDP1 CPT inconclusive, DT40 TDP1 no CPT 23.1µM (no result: TDP1 inh)
COc1ccccc1CNC(=O)c1ccccc1NC(=O)C1=C(C)OCCS1	DT40 TDP1 CPT 20.6µM, DT40 TDP1 no CPT inconclusive
CC(C)(C)OC(=O)NCc1ccc(CNC(=O)c2nc[nH]c2C(=O)N2CCN(C(=O)OC(C)(C)C)CC2)cc1	DT40 TDP1 CPT inconclusive, DT40 TDP1 no CPT 18.4µM
O=c1cc(CSc2nc3ccccc3[nH]2)c2ccccc2[nH]1	none
CCC(c1nnnn1Cc1ccc2c(c1)OCO2)N1CCN(c2ccc(F)cc2)CC1 (stereo not drawn)	DT40 TDP1 CPT 20.6µM, DT40 TDP1 no CPT inconclusive
CCOc1cc2[nH]c(=O)n(CCCC(=O)NCc3ccc(OC)cc3)c(=O)c2cc1OCC	DT40 TDP1 CPT inconclusive, DT40 TDP1 no CPT inconclusive, ClpP mod inconclusive
COc1cc(NC(=O)C2CCN(S(=O)(=O)c3c(C)noc3/C=C/c3ccccc3F)CC2)cc(OC)c1OC	DT40 TDP1 CPT inconclusive, DT40 TDP1 no CPT 23µM
CCCCOC(=O)c1c(C)oc2c1cc(NS(=O)(=O)c1cc(OC)ccc1OC)c1ccccc12	DT40 TDP1 CPT inconclusive, DT40 TDP1 no CPT 21µM
CCc1ccc(C2=NN(C(C)=O)C(c3ccco3)C2)cc1 (stereo not drawn)	DT40 TDP1 CPT inconclusive, DT40 TDP1 no CPT 16µM
Cc1cc(C)c(S(=O)(=O)c2c(C)cccc2C)c(OCC(C)C)n1	DT40 TDP1 CPT 23µM, DT40 TDP1 no CPT 13µM
CSc1ccc(S(=O)(=O)NC2CC3CCC2C3)cc1 (stereo not drawn)	none (no result: TDP1 inh)
Cc1ccc2c(c1)c1c(c(=O)n(-c3cccc(Cl)c3)c(=O)n1CC(=O)N1CCCC1)n2C	DT40 TDP1 CPT inconclusive
COC(=O)C[C@@H]1C=C[C@@H](NC(=O)NC2CCCC2)[C@@H](CO)O1	none (no result: TDP1 inh)
COc1ccccc1N1CCN(c2nc(C)nc3c2oc2ccccc23)CC1	DT40 TDP1 CPT 3.16µM, DT40 TDP1 no CPT 2.82µM, ClpP mod 31.6µM
COC(=O)c1cc(Cl)c(NC(=O)C(C)C)cc1OC	none (no result: ClpP mod)
CCOC(=O)C1(C(N)=O)OC1(c1ccc(Cl)cc1)c1ccccc1Cl (stereo not drawn)	none (no result: TDP1 inh, ClpP mod)
Cc1cccc(C)c1NC(=O)CNC(=O)CNC(=O)c1ccc2c(c1)OCO2	none (no result: TDP1 inh)
CCOC(=O)c1sc2ccccc2c1S(=O)(=O)N1CCN(c2cc(C)ccc2C)CC1	DT40 TDP1 CPT inconclusive, DT40 TDP1 no CPT inconclusive
O=C(Nc1ccc(F)cc1F)C1CCN(C(=O)c2cnn(-c3ccccc3)c2-n2cccc2)CC1	DT40 TDP1 CPT inconclusive, DT40 TDP1 no CPT inconclusive
O=C(O)[C@@H]1CCCN(S(=O)(=O)c2cccc3cccnc23)C1	none
CN1CCN(c2ccc(NC(=O)c3ccc(-c4ccc(Br)cc4)o3)cc2)CC1	DT40 TDP1 CPT inconclusive, DT40 TDP1 no CPT 29µM (no result: ClpP mod)
COc1cc(C=NNc2ccccc2)ccc1OC(=O)c1ccccc1	DT40 TDP1 CPT inconclusive, DT40 TDP1 no CPT 18.4µM (no result: TDP1 inh)
O=C1c2cccc(OCC(=O)N3N=C(c4cccs4)CC3c3ccc(F)cc3)c2CCN1Cc1cccnc1 (stereo not drawn)	DT40 TDP1 CPT 9.2µM, DT40 TDP1 no CPT 10µM, ClpP mod 28µM
O=C(CC1(c2ccc(Cl)cc2)C2CC3CC(C2)CC1C3)NCCO (stereo not drawn)	ClpP mod 13µM
COC(=O)c1c(NC(=O)/C=C/C(=O)O)sc(Cc2ccccc2)c1C	DT40 TDP1 CPT 21µM, DT40 TDP1 no CPT inconclusive
CCN(C(=O)Cc1ccccc1OC)c1nnc(-c2ccncc2)s1	DT40 TDP1 CPT inconclusive, DT40 TDP1 no CPT 14.6µM
O=C1N(c2cccc(Cl)c2)C(c2ccc(Cl)cc2)N2CCCN12 (stereo not drawn)	ClpP mod inconclusive
Cc1cccc(CNC(=O)CSCc2cnn(-c3ccccc3)c2-n2cccc2)c1	DT40 TDP1 CPT inconclusive, DT40 TDP1 no CPT inconclusive
CCc1ccc(-c2cc3c(=O)n(CC(=O)NCCCN4CCC(Cc5ccccc5)CC4)nc(C)n3n2)cc1	DT40 TDP1 CPT inconclusive, DT40 TDP1 no CPT inconclusive
COc1ccc(C(=O)NC(=S)Nc2ccc(N3CCOCC3)c(Cl)c2)cc1[N+](=O)[O-]	DT40 TDP1 CPT 13µM, DT40 TDP1 no CPT 21µM
Cc1ccc(-c2noc(-c3ccccc3NC(=O)C3CC(=O)N(c4cccc(C)c4)C3)n2)cc1 (stereo not drawn)	none
N=c1oc2ccc([N+](=O)[O-])cc2cc1C(=O)NCc1ccccc1	DT40 TDP1 no CPT inconclusive (no result: TDP1 inh)
COc1ccc2[nH]c3c(c2c1)CCN1C(=O)C(CC(=O)NCCN2CCOCC2)C[C@H](C(=O)N(C(C)C)C(C)C)[C@@]31C (stereo partly drawn)	DT40 TDP1 CPT inconclusive
CC(=O)Nc1ccc(NC(=O)c2ccccc2C)cc1	none
CCCSc1nc(-c2ccc(OC)cc2)cc(-c2ccccc2OC)c1C#N	DT40 TDP1 CPT inconclusive, DT40 TDP1 no CPT 18.4µM
C=CC[C@@H](CC(=O)N(CCO)Cc1ccccc1)C(=O)N[C@H](COC(=O)[C@H](CC=C)CC(=O)OC(C)(C)C)Cc1c[nH]c2ccccc12	DT40 TDP1 CPT 23µM, DT40 TDP1 no CPT 16µM
CSc1nc2n(n1)C(c1cccs1)C1=C(CCCC1=O)N2 (stereo not drawn)	none (no result: TDP1 inh, ClpP mod)
CCCN(CCC)CCNC(=O)Cn1cnc2sc(C)c(S(=O)(=O)N3CCN(c4ccccc4OC)CC3)c2c1=O	DT40 TDP1 CPT inconclusive, DT40 TDP1 no CPT 15µM

Screening data (PubChem)
